From PubChem BioAssay
Only some compounds are listed: those with a hit (about 7.4% of all), similar ones and a draw of the others.
SMN2 splice enh: enhancers of SMN2 splice variant expression. HEK293 SMN2-luciferase splicing reporter, luminescence, 30-36 h. Potency, µM (top dose mostly 46.1 µM), for inactives: at the top dose activity change, positive = activation, hits mostly activators. hit rate 2.8% among 210,000. AID 1458; further: % of control where 0% means no effect; nearly all actives have a fitted effect of over 55% in size
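qHTS luciferase splicing reporter: luminescence rises when SMN2 exon 7 is included in transfected HEK293 cells. Compound exposure lasted 30-36 h at 37C, with 4.5 mM final sodium butyrate as control, followed by a ONE-Glo read.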
NPC1 prom act: activates the NPC1 promoter; Huh7 NPC1 promoter luciferase reporter, 24 h; hit rate 2.4% among 320,000; Potency, µM (titrated, usually from 9.22 µM), for inactives: at the highest dose activation, hits mostly activators; further: % of control where 0% means no effect; nearly all actives have a fitted effect of over 60% in size
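Quantitative HTS used a cell-based reporter: Huh7 cells stably bearing the NPC1 promoter upstream of luciferase were treated with compounds for 24 h, and promoter activation was read as luminescence.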
ELG1 genotoxic: inducers of genotoxicity in HEK293T ELG1-luciferase cells. HEK293T ELG1-luciferase reporter, luminescence, 16 h. Potency, µM (doses to about 46 µM), for inactives: top-dose activity change, positive = activation, hits mostly activators. hit rate 1.3% among 330,000. AID 504466; further: % of control where 0% means no effect; nearly all actives have a fitted effect of over 60% in size
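16 hr compound incubation (37 °C, 5% CO2) of HEK293T cells carrying luciferase-tagged ELG1; luciferase then measured by ONE-Glo luminescence after 30 min at RT.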
FLuc counter: counter-screen for miR-21 project: firefly luciferase inhibitors or activators; P08659; purified FLuc, Km substrates, luminescence inhibition; Potency, µM (titrated, usually from 57.5 µM), inactives show top-dose activity change, negative = inhibition, hits mostly inhibitors; hit rate 6.9% among 360,000; AID 588342;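 further: plate controls were vehicle for no effect and reference inhibitor for full effect; nearly all actives have a fitted effect of over 55% in size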
Target sequence (P08659 whole entry, looked up): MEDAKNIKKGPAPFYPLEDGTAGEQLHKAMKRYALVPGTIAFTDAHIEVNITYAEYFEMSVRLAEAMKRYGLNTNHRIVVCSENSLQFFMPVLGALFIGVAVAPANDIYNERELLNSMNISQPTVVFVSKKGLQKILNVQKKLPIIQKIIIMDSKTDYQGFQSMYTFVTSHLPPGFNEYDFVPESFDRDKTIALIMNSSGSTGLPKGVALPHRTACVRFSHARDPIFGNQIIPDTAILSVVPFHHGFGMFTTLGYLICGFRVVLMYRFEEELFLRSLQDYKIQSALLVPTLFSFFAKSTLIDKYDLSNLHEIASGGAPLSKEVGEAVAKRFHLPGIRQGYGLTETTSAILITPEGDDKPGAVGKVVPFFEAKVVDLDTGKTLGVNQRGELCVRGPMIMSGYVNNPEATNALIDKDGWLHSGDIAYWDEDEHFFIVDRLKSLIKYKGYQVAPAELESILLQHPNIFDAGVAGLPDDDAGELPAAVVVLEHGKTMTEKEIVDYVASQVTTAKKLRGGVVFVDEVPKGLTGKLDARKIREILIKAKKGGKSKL
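Purified P. pyralis luciferase (10nM final) with 10uM D-luciferin and 10uM ATP (Km levels) in 50mM Tris acetate pH 7.5, 10mM Mg acetate, 0.01% Tween-20, 0.05% BSA; qHTS 6-point titration, ~60 µM downward; luminescence read.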
p53 reactivator: re-activators of mutant p53 | H1299 p53-A138V BP100-luciferase reporter, luminescence, 24 h | Potency, µM (doses to about 92.2 µM), without a hit: at the top dose activity change, positive = activation, usual class: activators | hit rate 0.063% among 320,000; further: % of control where 0% means no effect; nearly all actives have a fitted effect of over 45% in size
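p53-null H1299 cells stably carrying temperature-sensitive p53-A138V and a BP100-luciferase reporter were pinned with compounds (4-point, 1:5 series) and held 24 hrs at 37 deg C. Luminescence was read 10 min after detection reagent.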
Rab9 prom act: Rab9 promoter activation | AID 485297 | Potency, µM (top dose mostly 9.22 µM), inactives show at the top dose activation, negative = inhibition, usual class: activators | Huh7 Rab9 promoter-luciferase reporter, luminescence, 24 h | hit rate 2.8% among 320,000; further: % of control where 0% means no effect; nearly all actives have a fitted effect of over 60% in size
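Cells were plated at 1500 per well in reduced-serum medium with 10% FBS and left 2 h. Compound in DMSO was then added for 24 h at 37 °C. Reporter signal was read by luminescence after 10 min with luciferase detection reagent.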
Active calls of the source: *; u = inconclusive; x = no result shown; [ ] = another dose, or the depositor's remark. The call rests on the fitted dose curve; in most records, active means well fitted curve in the direction sought with a large enough effect; inconclusive means small, poorly fitted or top-dose-only effect, or another doubt; inactive means no such curve, though single readings can be large; an effect the other way counts as inactive or inconclusive. Potency means the concentration at half of the fitted maximal effect.

SMILES	SMN2 splice enh	NPC1 prom act	ELG1 genotoxic	FLuc counter	p53 reactivator	Rab9 prom act
O=C(N/N=C/c1ccc(O)c(O)c1)NC12CC3CC(CC(C3)C1)C2	x	-6%	3%	-14%	11%	0%[1.84 µM]
CCc1ccc(C(=O)CSc2ncn[nH]2)cc1	2%	20%	u	17µM*	u	u
COc1cccc(-c2nnc(-c3ccccc3[N+](=O)[O-])o2)c1	x	u	u	9.5µM*	u	4µM*
CCCSc1nnc(NC(=O)c2cc(=O)c3ccccc3o2)s1	5%	x	x	u	x	x
O=C(Nc1ncccc1O)c1ccc2c(c1)OCCO2	x	3.5µM*	21µM*	15µM*	u	2.5µM*
CCC(=O)Nc1c(C(=O)Nc2ccc3c(c2)OCCO3)oc2ccccc12	16µM*	u	10%	u	21%	2.8µM*
N#C/C(=N\O)c1nc2ccccc2s1	x	-4%	-2%	u	3%	4%
CCOC(=O)C1CCN(C(=O)Nc2ccc3nc(-c4ccco4)c(-c4ccco4)nc3c2)CC1	4%	0%	-5%	u	5%	0%
CCN(CC)c1ccc(-n2nc3cc(C)c(NC(=O)c4ccccc4F)cc3n2)cc1	-3%	x	x	u	x	x
COc1cc(N=Nc2ccccc2C(=O)O)ccc1O	x	0%	1%	u	u	-10%
Cc1cn2c(=O)cc(COC(=O)c3cccc(NC(=O)c4ccc(C(C)(C)C)cc4)c3)nc2s1	x	x	x	0.76µM*	x	x
CC(C)Oc1cccc(C(=O)NC(=S)Nc2ccccc2)c1	11µM*	u	u	2.4µM*	u	3.2µM*
COC(=O)N1CC=CC1(C)C(=O)NCc1ccc(C)o1 (centres undefined)	14%	x	x	x	x	x
CC(=O)c1cc2ccc(O)cc2oc1=O	x	0%	2%	0%	11%	-7%
CCOc1ccc2nc(NC(=O)CSc3nnc(-c4ccncc4)n3CC3CCCO3)sc2c1 (centres undefined)	13%	u	u	2.4µM*	24%	u
COc1cc(NC(=O)c2ccc(C)cc2)c(OC)cc1NC(=O)CN1CCCCC1	-1%	23%	-5%	19µM*	2%	21%
O=C(N/N=C/C(Cl)=C/c1ccc([N+](=O)[O-])cc1)C(=O)Nc1cccc(C(=O)O)c1	x	u	u	24µM*	8%	u
Cc1ccsc1C(=O)Nc1nc2ccccc2[nH]1	x	0.63µM*	1.2µM*	1.7µM*	0%	0.35µM*
CC/C(=C\C1CCCCC1)C(NP(=O)(c1ccccc1)c1ccccc1)c1ccccc1 (centres undefined)	-65%	-5%	-15%	-16%	-19%	-2%
Cn1ncc(Br)c1C(=O)Nc1ccc(Br)cn1	23%	18%	-2%	4%	0%	-2%
O=C(O)c1nn(-c2ccccc2-c2n[nH]c(=O)[nH]c2=O)c(=O)[nH]c1=O	-2%[9.22 µM]	1%	0%	-3%	1%	-5%
Cc1nc2nc(NC(=O)C(C)C)[nH]n2c(=O)c1Cc1ccccc1	-9%	x	x	-15%	x	x
O=c1oc(-c2ccc(Br)cc2)nc2ccccc12	x	2.2µM*	u	u	x	3.2µM*
Cc1cc(C(=O)N/N=C/C(Cl)=C/c2ccccc2)c(C)o1	x	20%	1%	9.5µM*	4%	24%
O=C(COC(=O)c1cc2ccccc2cc1O)c1ccccc1	x	0%	u	27µM*	11%	5%
SMILES	SMN2 splice enh	NPC1 prom act	ELG1 genotoxic	FLuc counter	p53 reactivator	Rab9 prom act
O=C(N/N=C/c1c[nH]c2ccc(Br)cc12)c1ccccn1	9%	1%	2%	u	17%	0%
COc1ccc(NC(=O)c2oc3ccccc3c2NC(=O)C2CCCO2)cc1OC (centres undefined)	u	24%	0%	u	-1%	u
CCOC(=O)c1sc(NC(=O)c2ccc(Br)o2)cc1C	11µM*	4µM*	2.3µM*	3.4µM*	20%	1.6µM*
CC(C)OC(=O)Cc1nc2sc(-c3ccccc3)cc2c(=O)[nH]1	x	u	u	17µM*	17%	4.5µM*
COC(=O)C1=C(CN2CCN(C)CC2)NC(=O)NC1c1cc(C)ccc1C (centres undefined)	14%	-2%	-1%	0%	-1%	-10%
COc1ccc(C(=O)NC2=NCCS2)cc1	x	2.2µM*	u	19µM*	11%	2.8µM*
CC(C)c1ccc(OCC(=O)Nc2ccc(OC(F)(F)F)cc2)cc1	x	1%	-1%	1%	29%	-1%
CCn1c2ccccc2c2nc3ccccc3nc21	-29%	u	1%	u	9%	-4%
O=C(NCC1CCCO1)c1cccc(C(=O)NCC2CCCO2)c1 (centres undefined)	x	-8%	0%	-2%	1%	0%
O=C(N/N=C/c1c(O)ccc2ccccc12)c1[nH]ncc1Br	-79%	-7%	u	6.7µM*	u	-18%
O=C(COC(=O)c1cnccn1)c1ccc(C2CCCCC2)cc1	x	-1%	0%	2.4µM*	6%	2%
Cc1ccccc1N=C1NC(=O)/C(=C/c2cccn2C)S1	x	-1%	0%	u	1%	-6%
CCN(C(C)=O)c1nnc(CSc2nc3ccccc3s2)s1	-20%	u	8.2µM*	u	u	u
Cc1c(C(=O)Nc2ccc3oc(-c4cccnc4)nc3c2)oc2ccccc12	-13%	-6%	1%	-18%	-2%	-11%
CC(=O)Nc1cccc(N/C=C(\C=O)c2nc3ccccc3o2)c1	u	15%	11%	19µM*	13%	19%
CSc1ncc2c(=O)[nH]c(-c3ccccc3)nc2n1	x	-2%	4%	u	6%	0%[1.84 µM]
C/C(N)=C(/C#N)C(=O)CSc1nnc(-c2ccc(OC(F)F)cc2)o1	11µM*	1.4µM*	5.8µM*	2.7µM*	u	1.3µM*
Cn1cc(CN(C(=O)Nc2ccccc2)C2CCCCC2)c2ccccc21	-2%	x	x	-14%	x	x
O=C1/C(=C/c2cccnc2)SC(=NCc2ccccc2)N1Cc1ccccc1	-12%	0%	-5%	-8%	14%	6%
Cc1c(C(=O)N2CCC(C)CC2)c(S(=O)(=O)N(Cc2ccccc2)C(C)(C)C)c(C)n1C	x	x	x	4%	x	x
CN(c1ccc(C(=O)NCCSC(C)(C)C)cc1)S(C)(=O)=O	11µM*	u	10µM*	19µM*	u	u
COc1cccc(-n2c(=O)c3c(C)c(C(=O)N(C)C)sc3n(CC(=O)Nc3ccc(C)cc3Cl)c2=O)c1	x	x	x	-6%	x	x
O=C(NNC(=O)c1ccccc1Cl)c1ccc2c(=O)n3c(nc2c1)CCC3	x	1%	3%	x	u	18%
CC(=O)c1ccc(NC(=O)Cn2cnc3nc4c(cc3c2=O)CC(C)CC4)cc1 (centres undefined)	x	x	x	-18%	x	x
Nc1cccc2c1C(=O)N(C(=O)/C=C/c1cccc(F)c1)C2=O	15%	-8%	0%	21µM*	8%	-4%
COc1ccc2cc([S+]([O-])Cc3ncc(C)c(OC)c3C)nc2c1	x	15%[46.1 µM]	x	x	x	13%[46.1 µM]
COc1cccc(Nc2nc3ccc(OC)cc3s2)c1	20µM*	u	u	4.3µM*	u	4.5µM*
CC1=NN(c2ccccc2)C(=O)/C1=C/c1cc2cc(C)ccc2nc1N1CCCCC1	u	u	10%	u	19%	u
